In general, AC50 refers to the concentration giving half of the maximal activity seen.

We go through 40 compounds from PubChem BioAssay (EPA / NIEHS).

Structures are written as SMILES. Calls of active or inactive are those of the source. How the source made its calls: active means hit-call score of the fitted dose curve at least 0.9, where 1 is the maximum; inactive means score below 0.9.

This assay in a line: Tanguay_ZF_120hpf_BRN: Oregon State University Tanguay Lab 120 Hour Post-fertilization zebrafish Assay for Brain Region Malformation (AID 2284402). As to the method: Tanguay_ZF_120hpf is a whole embryo, multiplexed endpoint assay using zebrafish larvae exposed for 120 hours post fertilization on a 96-well plate.Tanguay_ZF_120hpf_BRN is one of one assay component(s) measured or calculated from the Tanguay_ZF_120hpf assay. It is designed to make measurements of zebrafish development as detected with brightfield microscopy of developing zebrafish embryos.Data from the assay component Tanguay_ZF_120hpf_BRN was analyzed into 1 assay endpoints. This assay endpoint, Tanguay_ZF_120hpf_BRN, was analyzed in the positive analysis fitting direction relative to DMSO as the negative control and baseline of activity. Using a type of morphology reporter, gain-of-signal activity can be used to understand changes in developmentals as they relate to the whole embryo. To generalize the intended target to other relatable targets, this assay endpoint is annotated to the zebrafish development intended target family, where the subfamily is brain morphogenesis.
Zebrafish husbandry: Tropical 5D wild-type adult zebrafish were housed in at an approximate density of 1000 per 100 gallon tank at the Sinnhuber Aquatic Research Laboratory, Oregon State University, Corvallis, OR. Each tank was kept at standard laboratory conditions of 28C on a 14-h light/10-h dark photoperiod in fish water consisting of reverse osmosis water supplemented with a commercially available salt (Instant Ocean). Spawning funnels were placed into the tanks the night prior, and embryos were collected and staged. To increase bioavailability, the chorion was enzymatically removed using pronase (63.6mg/ml, >/= 3.5U/mg, Sigma-Aldrich: P5147) at 4 hours post fertilization (hpf) using a custom automated dechorionator.Chemical exposures: Six hpf dechorionated embryos were placed 1 embryo per well in a 96-well plate prefilled with 90 ul of EM using automated embryo placement systems (AEPS). Ten microliters of each row of dilution plate 2 was added to 2 exposure plates. The final DMSO concentration used was 0.64% (vol/vol). Thirty-two embryos were also exposed to 5uM trimethyltin chloride (positive control). Plates were sealed to prevent evaporation and foil covered to reduce light exposure and kept in a 28C incubator. Embryos were statically exposed until 120 hpf. At 24 hpf, embryos were assessed for photomotor response using a custom photomotor response analysis tool (PRAT) and for developmental toxicity endpoints (MO24: mortality at 24 hpf, DP: developmental progression, SM: spontaneous movement, and NC: notochord distortion). At 120 hpf, locomotor activity was measured using Viewpoint Zebralab and assessed for 13 endpoints. Zebrafish acquisition and analysis program (ZAAP), a custom program designed to inventory, acquire, and manage zebrafish data, was used to collect developmental endpoints as either present or absent (i.e., binary responses were recorded). If mortality occurred for an embryo (at either 24 or 120 hpf), the non-mortality endpoints were not measured.
Turning to `O=S(=O)(OCCOC(F)(F)F)C(F)(F)F`, the outcome was inactive.

Turning to `FC1CC(F)(F)C(F)(F)C1(F)F` (stereo not given), the compound was classed as inactive.

For the compound `O=C(O)C(F)(F)C(F)(F)C(F)(F)C(F)(F)F`, the result was inactive.

In the case of `O=C(O)C(F)(F)C(F)(F)C(F)F`, the compound was classed as inactive.

As for `COC(=O)CCC(F)(F)C(F)(F)C(F)(F)C(F)(F)F`, the call was inactive.

Take `FC(F)(F)C(F)(F)C(F)(F)C(F)(F)C(F)(F)C(F)(F)C(F)(F)Br`: the call was inactive.

With `O=C(O)C(F)(F)C(F)(F)F`, the result was inactive.

As for `C=C(C)C(=O)OCCC(F)(F)C(F)(F)C(F)(F)C(F)(F)C(F)(C(F)(F)F)C(F)(F)F`, the compound was called inactive.

With `O=C(O)C(F)(F)C(F)(F)OC(F)(F)F`, the compound was called inactive.

On to `O=C(O)C(F)(F)C(F)(F)C(F)(F)C(F)(F)C(F)(F)C(F)(F)C(F)(F)C(F)(F)C(F)(F)C(F)(F)C(F)(F)C(F)(F)F`, for which the result was inactive.

In the case of `FC(F)(F)C(F)(F)C(F)(F)C(F)(F)C(F)(F)C(F)(F)C(F)(F)C(F)(F)F`, the compound was called inactive.

For the compound `OCC(F)(F)C(F)(F)C(F)(F)C(F)(F)C(F)(F)C(F)F`, the compound was classed as inactive.

For the compound `OCC(F)(F)C(F)(F)C(F)(F)F`, the result was inactive.

With `O=C(O)C=C(C(F)(F)F)C(F)(F)F`, the result was inactive.

Take `C=CC(F)(F)C(F)(F)C(F)(F)C(F)(F)C(F)(F)C(F)(F)C(F)(F)C(F)(F)C=C`: the result was inactive.

Consider `OCC(F)(F)C(F)(F)C(F)(F)C(F)F`, for which the result was inactive.

`FC(F)(F)C(F)(F)C(F)(F)C(F)(F)C(F)(F)C(F)(F)C(F)(F)I`: the outcome was inactive.

Consider `FC(F)(F)C(F)(F)C(F)(F)C(F)(F)C(F)(F)C(F)(F)C(F)(F)C(F)(F)CCS`, for which the outcome was inactive.

In the case of `O=C(O)C(F)(F)C(F)(F)C(F)(F)F`, the compound was classed as inactive.

For `FC(F)(F)C(F)(F)C(F)(F)C(F)(F)C(F)(F)CCI`, the compound was called inactive.

Turning to `OCCCC(F)(F)C(F)(F)C(F)(F)C(F)(F)C(F)(F)C(F)(F)C(F)(F)F`, the result was inactive.

Take `Cc1ccc(S(=O)(=O)OCC(F)(F)C(F)(F)C(F)(F)C(F)(F)C(F)(F)C(F)F)cc1`: the call was inactive.

In the case of `FC(F)(F)C(F)(F)C(F)(F)C(F)(F)CCI`, the result was inactive.

For `C=CC(=O)OCC(F)(F)C(F)(F)C(F)(F)C(F)(F)COC(=O)C=C`, the compound was called inactive.

Turning to `C=CC(=O)OCC(F)(F)C(F)(F)C(F)(F)C(F)(F)C(F)(F)C(F)(F)C(F)(F)F`, the compound was called inactive.

On to `O=C(O)C(F)(OC(F)(F)C(F)(OC(F)(F)C(F)(F)C(F)(F)F)C(F)(F)F)C(F)(F)F` (stereo not given), for which the compound was called inactive.

As for `O=C(O)C(F)(F)C(F)(F)C(F)(F)C(F)(F)C(F)(F)C(F)(F)C(F)(F)C(F)(F)Cl`, the AC50 was 47.7 µM (active).

For the compound `C=CC(F)(F)C(F)(F)C(F)(F)C(F)(F)C(F)(F)C(F)(F)C(F)(F)C(F)(F)F`, the call was inactive.

In the case of `O=P(O)(O)OCCC(F)(F)C(F)(F)C(F)(F)C(F)(F)C(F)(F)C(F)(F)F`, the call was inactive.

With `FC(F)(F)C(F)(F)C(F)(F)C(F)(F)C(F)(F)C(F)(F)CC1CO1` (stereo not given), the compound was called inactive.

As to `FC(F)(F)C(F)(F)CNCC(F)(F)C(F)(F)F`, the call was inactive.

Take `FC(F)(F)C(F)(F)C(F)(F)N(C(F)(F)C(F)(F)C(F)(F)F)C(F)(F)C(F)(F)C(F)(F)F`: the compound was called inactive.

On to `OCCCC(F)(F)C(F)(F)C(F)(F)F`, for which the call was inactive.

With `O=C(O)C(F)(F)C(F)(F)C(F)(F)C(F)(F)C(F)(F)C(F)(F)C(F)(F)C(F)(F)C(F)(F)C(F)(F)C(F)(F)C(F)(F)C(F)(F)F`, the compound was classed as inactive.

In the case of `O=C(CC(=O)C(F)(F)C(F)(F)F)C(F)(F)F`, the outcome was inactive.

For the compound `CCCCCCCCC(F)(F)C(F)(F)C(F)(F)C(F)(F)C(F)(F)C(F)(F)F`, the compound was called inactive.

Take `O=S(=O)(O)C(F)(F)C(F)(F)C(F)(F)C(F)(F)C(F)(F)C(F)(F)C(F)(F)F`: the AC50 is 52.4 µM (active).

In the case of `NC(=O)C(F)(F)C(F)(F)C(F)(F)C(F)(F)F`, the call was inactive.

Turning to `CC(C)(C)C(=O)CC(=O)C(F)(F)C(F)(F)C(F)(F)F`, the compound was called inactive.

Turning to `N=C(N)C(F)(F)C(F)(F)C(F)(F)C(F)(F)C(F)(F)C(F)(F)C(F)(F)F`, the outcome was inactive.
